Screens as filed in PubChem BioAssay.
Compounds with a hit are over-represented: about 4.4% of the library has one in this group of screens.
tim10-1 inh = growth inhibitors of tim10-1 mutant yeast, primary screen, luminescence, uHTS | S. cerevisiae tim10-1 ts strain growth, BacTiter-Glo, 24 h | hit rate 2.2% among 330,000 | inhibition, % at 20 µM;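 active means inhibition of at least 40%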;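 further: mutant grown at 25 °C; 0% = DMSO wells with yeast and 100% = wells holding no yeast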
PfHsp90 set2 = growth inhibition of PfHsp90-expressing yeast, primary screen, antimalarial PfHsp90 inhibitor project, S. cerevisiae, BacTiter-Glo luminescence, single point, set 2; BacTiter-Glo ATP, 48 h; yeast lacking PDR1 and PDR3 efflux regulators; inhibition, % at 9.4 µM; hit rate 0.32% among 310,000;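 active means every replicate shows inhibition above about 80%, whatever the replicate mean, limit read from the data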;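 further: 0% = DMSO neutral controls and 100% = 20 µM radicicol positive controls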
tim23-1 inh = growth inhibitors of tim23-1 mutant yeast, primary screen, luminescence, uHTS; S. cerevisiae tim23-1 growth, BacTiter-Glo luminescence, 24 h; hit rate 1.3% among 330,000; inhibition, % at 20 µM; AID 463212, 2010;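 active means growth inhibition of the mutant yeast at or above 50%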;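 further: temperature-sensitive mutant grown at 25 °C; plate controls were DMSO-treated mutant yeast for no effect and medium wells lacking yeast for full effect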
SKKanGAS inh = S. pyogenes SKKanGAS growth inhibitors in kanamycin, primary screen, streptokinase expression inhibitor project, SKKanGAS strain, BacTiter-Glo luminescence; 6 h; inhibition, % at 7.5 µM; hit rate 1.3% among 300,000;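 active means mean replicate score, as percent of positive control median, at least 50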;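 further: strain carries kanamycin resistance gene driven by streptokinase promoter and grows in 40 µg/ml kanamycin; loss of luminescence reflects streptokinase promoter inhibition or plain growth inhibition; 0% = median of DMSO wells and 100% = positive control at its reference dose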
TIM10 inh = growth inhibitors of isogenic TIM10 control yeast, primary screen, counter-screen for tim10-1 yeast inhibitor project, luminescence, uHTS; S. cerevisiae TIM10 strain growth, BacTiter-Glo luminescence, 24 h; inhibition, % at 10 µM; hit rate 1.4% among 330,000;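 active means inhibition of 40% or more at the single tested concentration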;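 further: wild-type TIM10 isogenic control strain grown at permissive 25 °C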
tim10-1 conf = growth inhibitors of tim10-1 mutant yeast, confirmation, single concentration, luminescence, S. cerevisiae | shares compounds with tim10-1 inh | inhibition, % at 20 µM | hit rate 56% among 7,400 | S. cerevisiae tim10-1 ts strain growth, BacTiter-Glo, 24 h;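 active means inhibition of yeast growth at or above a set limit in either of two repeat tests at 20 µM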;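 further: tim10-1 mutant grown at permissive 25 °C to find synthetic lethal compounds; 0% = DMSO yeast wells and 100% = medium wells without yeast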
TIM10 conf = growth inhibitors of wild-type TIM10 yeast, confirmation, counter-screen for tim10-1 synthetic lethality project, single concentration, luminescence, S. cerevisiae; shares compounds with TIM10 inh; S. cerevisiae tim10 strain growth, BacTiter-Glo luminescence, 24 h; inhibition, % at 10 µM; hit rate 63% among 4,600; AID 463215, 2010;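 active means inhibition of yeast growth at or above a set limit in either of two replicates at 10 µM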;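 further: this counterscreen used the strain with wild-type TIM10; 0% = yeast with DMSO and 100% = medium wells lacking yeast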
tim23-1 conf = tim23-1 mutant yeast growth inhibitors, confirmation, luminescence, single concentration | shares compounds with tim23-1 inh | S. cerevisiae tim23-1 growth, BacTiter-Glo luminescence, 24 h | inhibition, % at 20 µM | hit rate 83% among 4,400;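 active means inhibition above about 39% in either of two replicate wells at 20 µM, limit read from the data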;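 further: temperature-sensitive tim23-1 mutant grown at 25 °C; 0% = DMSO wells with yeast and 100% = medium wells without yeast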
* hit, by the source's call.

`COc1ccc(NC(=S)Nc2ccc(C)c(Cl)c2)cc1OC` gave tim10-1 inh -24, PfHsp90 set2 -12, tim23-1 inh 22, SKKanGAS inh 8 and TIM10 inh -42.
For CC(=O)OCCCN1c2ccccc2Nc2nnc(-c3ccccc3)cc21 the results were tim10-1 inh 47*, PfHsp90 set2 -9, tim23-1 inh 51*, SKKanGAS inh 3, TIM10 inh 51*, tim10-1 conf 32*, TIM10 conf 30* and tim23-1 conf 49*.
O=C(Nc1scc(-c2ccccc2)c1C(=O)O)c1ccc(F)cc1 was read as tim10-1 inh 67*, PfHsp90 set2 39, tim23-1 inh 85*, SKKanGAS inh 14, TIM10 inh 60*, tim10-1 conf 72*, TIM10 conf 45* and tim23-1 conf 86*.
Screening CC1(C)CC(=NOC(=O)c2ccccc2)CC(C)(C)N1O returned tim10-1 inh 58*, PfHsp90 set2 -14, tim23-1 inh 68*, SKKanGAS inh 1, TIM10 inh 58*, tim10-1 conf 61*, TIM10 conf 70* and tim23-1 conf 78*.
For COc1ccc(-c2cc(-c3ccccc3)nc(SC(C)C(=O)O)c2C#N)cc1 (stereo unspecified) the results were tim10-1 inh 17, PfHsp90 set2 -30, tim23-1 inh 33, SKKanGAS inh 32 and TIM10 inh 8.
Screening CCOC(=O)c1ccc(N2C(=O)CC(N3CCN(Cc4ccccc4)CC3)C2=O)cc1 (stereo unspecified) returned tim10-1 inh 28, PfHsp90 set2 5, tim23-1 inh 26, SKKanGAS inh -6 and TIM10 inh 8.
Screening N#C/C(=C\c1ccc(F)c(Br)c1)C(=O)NC1CC1 returned tim10-1 inh 48*, PfHsp90 set2 34, tim23-1 inh 84*, SKKanGAS inh 3, TIM10 inh 44*, tim10-1 conf 46*, TIM10 conf 58* and tim23-1 conf 74*.
Screening CCOC(=O)/C=C/C(=O)OCC(=O)Nc1ccc(Cl)cc1Cl returned tim10-1 inh 47*, PfHsp90 set2 -1, tim23-1 inh 54*, SKKanGAS inh 3, TIM10 inh 30, tim10-1 conf 46* and tim23-1 conf 73*.
Cc1cccc(N2CCN(C(=O)c3ccc4nc[nH]c4c3)CC2)c1C was read as tim10-1 inh 35, PfHsp90 set2 -30, tim23-1 inh 36, SKKanGAS inh 2 and TIM10 inh 35.
For O=c1oc2ccccc2nc1/C=C(O)/C=C/c1ccc(F)cc1 the results were tim10-1 inh 41*, PfHsp90 set2 38, tim23-1 inh 64*, SKKanGAS inh 2, TIM10 inh 56*, tim10-1 conf 59*, TIM10 conf 58* and tim23-1 conf -13.
Screening Cc1coc2cc3oc(=O)c(CCC(=O)NCCN4CCOCC4)c(C)c3cc12 returned tim10-1 inh -21, PfHsp90 set2 17, tim23-1 inh 2, SKKanGAS inh 3 and TIM10 inh -7.
For CCN=c1sc(C(=O)NCCc2ccccc2)cc(=O)n1CC the results were tim10-1 inh 51*, PfHsp90 set2 4, tim23-1 inh 66*, SKKanGAS inh 5, TIM10 inh 43*, tim10-1 conf 48*, TIM10 conf 11 and tim23-1 conf 52*.
`O=C(c1ccco1)N(Cc1cccc([N+](=O)[O-])c1)c1ccc(Br)cc1` gave tim10-1 inh 24, PfHsp90 set2 0, tim23-1 inh 25, SKKanGAS inh 1 and TIM10 inh 13.
Screening Clc1ccc(-n2nnnc2Sc2ncnc3sccc23)cc1 returned tim10-1 inh 43*, PfHsp90 set2 -45, tim23-1 inh 70*, SKKanGAS inh -9, TIM10 inh 2, tim10-1 conf 33* and tim23-1 conf 50*.
